Results published in ChEMBL document CHEMBL3988442, “University of Dundee, Small-Polar-MMV Screening Library” (2021).
Out of some 48,000 compounds screened, about 13,000 (27%) showed an effect of 50% or more. The list shows a part of the results.

System: Wolbachia pipientis
Test: Anti-Wolbachia Cell-Based Screen
Assay type: functional
Set-up: scale not given: in the data most compounds retested in dose-response had high values
Conditions: 5 µM

Question: Which “Percent Effect” value does the source give for CCCc1n[nH]c(C2CN(CC(=O)N(C)Cc3ccco3)CCO2)n1 (stereo not drawn) here?
Answer: -31.39%

Question: O=C(CN1CCCCCC1)NCc1ccc2[nH]c(=O)[nH]c2c1 was tested. Which “Percent Effect” value did it give?
Answer: 33.1%

Question: For CC(=O)N1CCc2nc(-c3ccc(F)cc3)nc(NC(C)C)c2CC1, which “Percent Effect” value is on record?
Answer: 94.36%

Question: Which “Percent Effect” value does the source give for CC(C)(C)c1noc(CCCC(=O)N2CCNC(=O)C2)n1 here?
Answer: -4.153%

Question: O=C(c1ccncc1F)N1CCOC(c2cccc(O)c2)C1 (stereo not drawn) was tested. Which “Percent Effect” value did it give?
Answer: -9.281%

Question: Which “Percent Effect” value does the source give for COCCN(C)c1nc(-c2ccncc2)nc2c1CCN(C(C)=O)C2 here?
Answer: 5.956%

Question: With Cn1cc(CN2CCOC3(CCCN(c4cccc(F)c4)C3)C2)cn1.O=C(O)C(F)(F)F.O=C(O)C(F)(F)F (stereo not drawn) as the compound, how does the “Percent Effect” value read?
Answer: -4.147%

Question: Which “Percent Effect” value does the source give for Cc1ccc(C(N)c2cccs2)cc1 (stereo not drawn) here?
Answer: 13.29%

Question: With O=C(NCC1CC1)C1CN(Cc2cccs2)Cc2ccnn2C1 (stereo not drawn) as the compound, how does the “Percent Effect” value read?
Answer: 124.8%

Question: How did the “Percent Effect” value turn out when Cc1ccc(CN2CCC(F)(F)C3(CCN(c4cnccn4)C3)C2)o1.O=C(O)C(F)(F)F.O=C(O)C(F)(F)F (stereo not drawn) was run?
Answer: 15.24%

Question: How did the “Percent Effect” value turn out when COCCn1cc(NC(=O)NCC(C)N2CCOCC2)cn1 (stereo not drawn) was run?
Answer: -7.646%

Question: Which “Percent Effect” value does the source give for COc1ccccc1C(=O)N1CCC(Oc2ccc(C#N)cn2)CC1 here?
Answer: -9.351%

Question: Which “Percent Effect” value does the source give for Cc1ccccc1S(=O)(=O)N1CCCCC1c1ccn[nH]1 (stereo not drawn) here?
Answer: 0.4281%

Question: For O=C(CN1C(=O)c2ccccc2CS1(=O)=O)c1ccc(Cl)cc1, which “Percent Effect” value is on record?
Answer: -11.99%

Question: How did the “Percent Effect” value turn out when CN(CC(=O)Nc1cccnc1)CC1CCCN1c1cccnn1 (stereo not drawn) was run?
Answer: -11.55%

Question: For Cc1cnn(Cc2cc(F)ccc2F)c1NC(=O)NC1CC1, which “Percent Effect” value is on record?
Answer: -2.224%

Question: With CCCSCC(=O)N1C[C@H]2CC[C@@H]1CN(c1ncccn1)C2 as the compound, how does the “Percent Effect” value read?
Answer: 28.59%

Question: CCc1ccc2nc(C)cc(C(=O)N3C[C@H]4CCC[C@@]4(CO)C3)c2c1 was tested. Which “Percent Effect” value did it give?
Answer: -46.54%

Question: Which “Percent Effect” value does the source give for CCN(CC)C1COc2ccc(Br)cc2C1=O (stereo not drawn) here?
Answer: 104.3%

Question: With CN(Cc1ccc([S+](C)[O-])cc1)c1cncc(Cl)n1 (stereo not drawn) as the compound, how does the “Percent Effect” value read?
Answer: -12.95%

Question: Which “Percent Effect” value does the source give for CCN1CC(CN(C)Cc2nc(-c3cccc(Cl)c3)oc2C)CC1=O (stereo not drawn) here?
Answer: 102.8%

Question: O=C1O[C@@H]2CN(C3CCOCC3)C[C@@H]2N1CCc1cccc(Cl)c1 was tested. Which “Percent Effect” value did it give?
Answer: -15.11%

Question: With CC(C)c1ccc(/C=C/CC(=O)NC2CCN(C(N)=O)CC2)cc1 as the compound, how does the “Percent Effect” value read?
Answer: -28.76%

Question: Which “Percent Effect” value does the source give for CCS(=O)(=O)N1CCO[C@H]2[C@H](Oc3ncccc3F)CC[C@@H]21.O=C(O)C(F)(F)F here?
Answer: 5.015%

Question: CS(=O)(=O)N1CCOCC2(CN(Cc3ccc(F)cc3)CCO2)C1.O=C(O)C(F)(F)F (stereo not drawn) was tested. Which “Percent Effect” value did it give?
Answer: -3.432%

Question: Which “Percent Effect” value does the source give for OC[C@H]1CCCN1c1nccc(-c2c[nH]nc2C2CCCCC2)n1 here?
Answer: 103.3%

Question: O=C(CCCn1cncn1)N1CCC2(CCCN(C3CCCC3)C2=O)C1 (stereo not drawn) was tested. Which “Percent Effect” value did it give?
Answer: -21.81%

Question: How did the “Percent Effect” value turn out when CCC(O)CN1CCN(C(=O)c2cc3ccccc3n2CC)CC1 (stereo not drawn) was run?
Answer: 81.21%

Question: COc1ccccc1C1(CNc2snc(Cl)c2C#N)CCOCC1 was tested. Which “Percent Effect” value did it give?
Answer: -1.634%

Question: How did the “Percent Effect” value turn out when COC(=O)CNC(=O)C(C)Oc1ccccc1C(F)(F)F (stereo not drawn) was run?
Answer: -20.43%

Question: How did the “Percent Effect” value turn out when O=C(CN1CCN(c2ccnc3c(F)ccc(F)c23)CC1)NC1CC1 was run?
Answer: -1.102%

Question: Cc1cc2nc(C(=O)NCc3cccnc3N(C)C)cc(C)n2n1 was tested. Which “Percent Effect” value did it give?
Answer: -11.37%

Question: COc1cccc(OC)c1CN1CC(O)CN(S(C)(=O)=O)CC1=O (stereo not drawn) was tested. Which “Percent Effect” value did it give?
Answer: 127.9%

Question: Which “Percent Effect” value does the source give for CC(C)OCCNC(=O)C1CCC(=O)N(C2CCCC2)C1 (stereo not drawn) here?
Answer: -13.5%

Question: CN(C)C(=O)c1cc(-c2ccc(S(C)(=O)=O)cc2)c2cnn(C)c2n1 was tested. Which “Percent Effect” value did it give?
Answer: 108.3%

Question: For Cc1cccc(CC(=O)NS(=O)(=O)c2ccc(F)c(F)c2)c1, which “Percent Effect” value is on record?
Answer: -13.3%

Question: Which “Percent Effect” value does the source give for CC(NC(=O)CSCC#N)c1ccccc1 (stereo not drawn) here?
Answer: 5.295%

Question: For CS(=O)(=O)N1CCc2sc(C(=O)NCCc3ccccn3)cc21, which “Percent Effect” value is on record?
Answer: 98.67%

Question: For O=C(N[C@@H]1CN(CCc2ccc(F)cc2)C[C@H]1O)c1cscn1, which “Percent Effect” value is on record?
Answer: 115.2%

Question: With N[C@@H]1CCCN(C(=O)Cc2c[nH]c3ccccc23)[C@H]1c1ccccc1F as the compound, how does the “Percent Effect” value read?
Answer: 92.02%

Question: Which “Percent Effect” value does the source give for CN(Cc1ccc(C(=O)Nc2sccc2C#N)cc1)Cc1ccno1 here?
Answer: -5.875%

Question: How did the “Percent Effect” value turn out when Cc1ccc(NS(=O)(=O)c2cc(C(=O)O)oc2C)c(Br)c1 was run?
Answer: 0.9383%

Question: For CNC(=O)C1CCC2(CCN(c3nncs3)CC2)CO1.O=C(O)C(F)(F)F (stereo not drawn), which “Percent Effect” value is on record?
Answer: 1.191%

Question: For CCOCC1CN(C(=O)c2cccs2)Cc2cnn(CC3CC3)c21 (stereo not drawn), which “Percent Effect” value is on record?
Answer: 108.8%

Question: How did the “Percent Effect” value turn out when COCCOCCNC(=O)C(C)Oc1ccccc1C(F)(F)F (stereo not drawn) was run?
Answer: 0.2325%

Question: Which “Percent Effect” value does the source give for CNCc1cc(F)ccc1Oc1ccc(F)cc1 here?
Answer: 114.4%

Question: CNc1nc(C2CCCN2C(C)=O)nc2c1CCN(CC1CC1)C2 (stereo not drawn) was tested. Which “Percent Effect” value did it give?
Answer: -2.53%

Question: N#Cc1cccc(N2CCCC3(CN(C(=O)[C@H]4CCCO4)CCO3)C2)c1 (stereo partly drawn) was tested. Which “Percent Effect” value did it give?
Answer: -7.794%

Question: Cc1cc(C(=O)N2CC[C@H](N3CCOCC3)[C@H](CCCO)C2)c(C)n1C was tested. Which “Percent Effect” value did it give?
Answer: -10.4%

Question: How did the “Percent Effect” value turn out when COc1cccc(CN(C)C(C)c2nccs2)c1OCCn1ccnc1 (stereo not drawn) was run?
Answer: -3.505%

Question: With Cc1nc(CN2CCOCC3(CCCN(c4cnccn4)C3)C2)cs1.O=C(O)C(F)(F)F (stereo not drawn) as the compound, how does the “Percent Effect” value read?
Answer: -4.433%

Question: Which “Percent Effect” value does the source give for Cn1cc(C(=O)N2C[C@@H]3CN(S(C)(=O)=O)CCO[C@@H]3C2)cn1 here?
Answer: 95.46%

Question: For O=C(CC1CC1)N1CCC2(CC1)CN(CCn1cccn1)C(=O)CO2, which “Percent Effect” value is on record?
Answer: 0.04038%

Question: For Cc1cccc(CNC(=O)CC2CCN(S(C)(=O)=O)CC2)n1, which “Percent Effect” value is on record?
Answer: 82.07%

Question: Which “Percent Effect” value does the source give for COc1ccnc(N2CCN(C(=O)c3cnc(C4CC4)s3)CC2)n1 here?
Answer: -14.05%

Question: How did the “Percent Effect” value turn out when Cc1ccc(N2CC[C@H]3CO[C@H](CN(C)Cc4ccco4)[C@H]3C2)nn1.O=C(O)C(F)(F)F.O=C(O)C(F)(F)F was run?
Answer: 95.46%

Question: Which “Percent Effect” value does the source give for O=C(c1ccco1)N1CCCn2cnc(COCC3CC3)c2C1 here?
Answer: -7.899%

Question: How did the “Percent Effect” value turn out when CN1CCN(CC2CC2)C(=O)c2cnc(N3CC[C@@H](O)C3)nc21 was run?
Answer: -2.603%

Question: With CC(=O)NCCC1CCN(c2nc(C(C)(C)C)nc3c2cnn3C)CC1 as the compound, how does the “Percent Effect” value read?
Answer: -2.953%

Question: How did the “Percent Effect” value turn out when Cc1ccc(C)c(CN(C)Cc2nnc3ccccn23)c1 was run?
Answer: -4.756%

Question: CN1Cc2cc(F)ccc2N(CC(C)(C)O)CCC1=O was tested. Which “Percent Effect” value did it give?
Answer: 116.8%

Question: How did the “Percent Effect” value turn out when CN(Cc1cccnc1)CC1CCCN1c1cccnn1 (stereo not drawn) was run?
Answer: -2.765%

Question: Which “Percent Effect” value does the source give for O=C1CCNc2cc3c(cc2CN1Cc1ccco1)OCO3 here?
Answer: 103.2%

Question: CC1CN(C(=O)C2(c3cccc(F)c3)CCOCC2)CCO1 (stereo not drawn) was tested. Which “Percent Effect” value did it give?
Answer: -11.59%

Question: Which “Percent Effect” value does the source give for Cc1ccc(NC2CCN(C(=O)c3n[nH]c4ccccc34)CC2)nn1 here?
Answer: -3.019%

Question: How did the “Percent Effect” value turn out when CC(C)n1ccnc1C1CCCN(c2cncc(N(C)C)n2)C1 (stereo not drawn) was run?
Answer: 9.354%

Question: With CN(CCCNC(=O)c1ccc(C#N)cc1)CC(F)(F)F as the compound, how does the “Percent Effect” value read?
Answer: -0.8138%

Question: Cc1nc(C2CCCN(C(=O)c3cc(Cl)c[nH]3)C2)no1 (stereo not drawn) was tested. Which “Percent Effect” value did it give?
Answer: 0.9971%

Question: Which “Percent Effect” value does the source give for CSc1ccc(-c2nc(CN3CCC(C(N)=O)CC3)c(C)o2)cc1 here?
Answer: 12.72%

Question: Which “Percent Effect” value does the source give for FC(F)c1nnc2ccc(N3CCC4(CCOC4)C3)nn12 (stereo not drawn) here?
Answer: -11.38%

Question: Cc1cc(C)nc(N(C)CCn2ccnc2C)n1 was tested. Which “Percent Effect” value did it give?
Answer: 70.85%

Question: With CCC(=O)CNC(=O)CCn1nc2ccccn2c1=O as the compound, how does the “Percent Effect” value read?
Answer: -17.3%

Question: Which “Percent Effect” value does the source give for CC(C)c1ccc(/C=C/CC(=O)NC2CCN(C(N)=O)C2)cc1 (stereo not drawn) here?
Answer: -19.1%
